S2 tox – viability counter-screen for ATXN expression inhibitors; S2 cells (HEK-293 line with an ATXN2-luciferase reporter) viability, CellTiter-Fluor protease fluorescence, 24 h; Potency, µM (series often up to 56.7 µM), usual class: cytotoxic; 400,000 tested, 0.49% active; AID 651635; also: nearly all actives have a fitted effect of over 40% in size
VP16 counter – inhibits Gal4-VP16 luciferase reporter, ROR gamma counter-screen. Drosophila S2 Gal4-VP16 UAS-luciferase, luminescence, 20 h. Potency, µM (series often up to 53.6 µM), most hits filed as inhibitors. 310,000 tested, 3.5% active;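 also: Gal4-VP16 expression switched on by copper sulfate through the metallothionein promoter; nearly all actives have a fitted effect of over 50% in size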
TGFb inhibitor – blocks TGF-b signaling; HepG2 CAGA-GFP TGF-b/SMAD3 reporter, GFP fluorescence, 18 h; TGF-beta stimulated, 500 pg/mL final; Potency, µM (series often up to 46.1 µM), most hits filed as inhibitors; 410,000 tested, 1.2% active; also: nearly all actives have a fitted effect of over 65% in size
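Cell-based qHTS in HEPG2 carrying a CAGA-GFP Smad reporter; compounds added before 500 pg/mL final TGF-beta, 18 h incubation at 37 degrees C, GFP fluorescence quantified per cell by imaging cytometry.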
HepG2 viability – kills HepG2 cells in TGF-b inhibitor counter-screen | HepG2 CAGA-GFP viability, ATP luminescence, 18 h | Potency, µM (series often up to 46.1 µM), usual class: cytotoxic | 410,000 tested, 0.76% active | AID 588856
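HepG2 CAGA-GFP cells (1000/well, DMEM with 1% FBS) received compound, then TGF-beta at 500 pg/mL final, and were incubated 18 hours at 37 degrees C. Viability was read by CellTiter-Glo luminescence. Media-only wells were set as complete cell-killing and DMSO as no toxicity.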
ATXN2 expr inh – reduces ATXN2 reporter expression in HEK-293 cells. HEK-293 ATXN2-luciferase reporter, luminescence, 24 h. Potency, µM (titrated, usually from 57 µM), usual class: inhibitors. 360,000 tested, 0.72% active; also: nearly all actives have a fitted effect of over 55% in size
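ATXN2-luciferase reporter cells (luciferase flanked by upstream and downstream ATXN2 gene portions) were treated 24 h at 37 °C with compounds at up to 57 uM. SteadyGlo luminescence gave expression; GF-AFC fluorescence gave viability.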
RORg inh – ROR gamma (mouse) transcription inhibition; P51450; Potency, µM (top dose mostly 53.6 µM), most hits filed as inhibitors; Drosophila S2 Gal4-RORgamma UAS-luciferase reporter, 20 h; 310,000 tested, 5.4% active; also: nearly all actives have a fitted effect of over 60% in size
Target sequence (P51450 whole entry, looked up, the tested form may be a part): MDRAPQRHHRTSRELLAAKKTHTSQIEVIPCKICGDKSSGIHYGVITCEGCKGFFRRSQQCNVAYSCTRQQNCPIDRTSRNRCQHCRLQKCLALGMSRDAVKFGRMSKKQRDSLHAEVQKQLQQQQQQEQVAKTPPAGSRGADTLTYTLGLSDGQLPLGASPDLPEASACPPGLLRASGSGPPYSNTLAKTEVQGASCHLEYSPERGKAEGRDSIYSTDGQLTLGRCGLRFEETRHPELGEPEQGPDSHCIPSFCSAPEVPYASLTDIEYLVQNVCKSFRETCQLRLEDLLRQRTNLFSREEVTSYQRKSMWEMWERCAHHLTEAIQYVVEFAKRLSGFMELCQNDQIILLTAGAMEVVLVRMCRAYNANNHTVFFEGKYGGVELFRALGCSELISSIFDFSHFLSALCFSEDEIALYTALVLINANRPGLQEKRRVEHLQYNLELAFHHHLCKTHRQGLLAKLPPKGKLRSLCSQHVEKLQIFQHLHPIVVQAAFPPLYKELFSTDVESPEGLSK
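Schneider cells (Drosophila), stable Gal4 DBD–ROR gamma + UAS-luc; 1 hr cmpd preincubation; Cu2+ induction 700 uM final; 20 hr ambient; luminescence.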
Of the large screens only hits and unclear results are named; the others gave an inactive call; ! = not confirmed by another sample. The list is not random: actives were taken first. Their share in the collection is about 6.3%. Calls follow the shape of the dose curve; as a rule, active = well fitted curve in the direction sought with a large enough effect; inconclusive = small, poorly fitted or top-dose-only effect, or another doubt; inactive = no such curve, though single readings can be large; an effect the other way counts as inactive or inconclusive.

CCC1(C)Cc2nc3[nH]c(=S)n(-c4ccc(C)cc4)c(=O)c3cc2CO1 (centres undefined)	S2 tox inconclusive, VP16 counter 14µM, RORg inh 1.3µM
CC1CCN(S(=O)(=O)c2ccc3c(c2)N(CC(=O)NCCc2ccc(Cl)cc2)C(=O)CO3)CC1	S2 tox 28µM, TGFb inhibitor 13µM, ATXN2 expr inh inconclusive (no result: VP16 counter, RORg inh)
O=C(C[n+]1cccc2cccc(O)c21)c1ccc2ccccc2c1	none (no result: S2 tox, VP16 counter, ATXN2 expr inh, RORg inh)
Cc1nn(-c2ccccc2)c(C)c1C(=O)Nc1nnc(-c2ccco2)o1	RORg inh 0.35µM
O=C(O)CCc1nn2c3ccccc3nc2n(-c2ccccc2)c1=O	RORg inh 11.2µM
C/C(=N\NC(=S)NCc1ccccc1)c1ccc(C(C)(C)C)cc1	VP16 counter 1.4µM, TGFb inhibitor inconclusive, RORg inh 1µM
CC12CCC(=O)N1C(C(=O)NCCc1ccccc1)CS2 (centres undefined)	VP16 counter 15.8µM, RORg inh 7.94µM
Cc1ccc(CSC2=NS(=O)(=O)c3ccccc32)cc1	TGFb inhibitor inconclusive (no result: S2 tox, VP16 counter, ATXN2 expr inh, RORg inh)
Cc1ccc2oc(-c3ccc(C)c(NC(=O)COc4ccccc4C)c3)nc2c1	none (no result: S2 tox, VP16 counter, ATXN2 expr inh, RORg inh)
Cc1ccc(-c2cc(C(=O)NCc3cnn(C)c3C)c3ccccc3n2)cc1C	S2 tox inconclusive (no result: VP16 counter, RORg inh)
CC1CCN(S(=O)(=O)c2ccc3c(c2)oc(=O)n3CC(=O)NCc2ccc(F)cc2)CC1	S2 tox inconclusive, TGFb inhibitor inconclusive (no result: VP16 counter, RORg inh)
Cc1noc(C)c1-c1nccc(N2CCN(C)CC2)n1	none (no result: S2 tox, TGFb inhibitor, HepG2 viability, ATXN2 expr inh)
CCN(CC)CCNC(=O)c1ccc(NC(=O)c2cccc(S(=O)(=O)N3c4ccccc4CC3C)c2)cc1 (centres undefined)	S2 tox inconclusive, TGFb inhibitor inconclusive, HepG2 viability 10µM, ATXN2 expr inh inconclusive
Cc1cc(C)n(-c2nc(Nc3ccccc3C(F)(F)F)nc(-n3nc(C)cc3C)n2)n1	S2 tox inconclusive, VP16 counter 7.08µM, TGFb inhibitor inconclusive, ATXN2 expr inh 22.4µM, RORg inh 7.08µM
CCN(CC)c1cc(C(F)(F)F)nc(-c2ccccn2)n1	VP16 counter 11µM, TGFb inhibitor inconclusive, RORg inh 2.5µM
O=C(NNC(=O)c1ccccc1Cl)c1cccs1	VP16 counter inconclusive
CCN(c1ccccc1)S(=O)(=O)c1ccc2[nH]cc(C(=O)NC3CCCCC3)c(=O)c2c1	S2 tox inconclusive, TGFb inhibitor 7.9µM, ATXN2 expr inh inconclusive (no result: VP16 counter, RORg inh)
COC1C=CC=C(C)C(=O)NC2=CC(=O)C(N)=C(CC(C)CC(OC)C(O)C(C)C=C(C)C1OC(N)=O)C2=O (centres undefined)	S2 tox inconclusive, ATXN2 expr inh 0.238µM (no result: VP16 counter, RORg inh)
O=C(COc1ccc(Cl)cc1Cl)Nc1ccccn1	VP16 counter 2.8µM, ATXN2 expr inh 2.8µM
C/C(=N\NC(=O)c1cc(Br)ccc1O)c1cccs1	VP16 counter inconclusive, RORg inh 10µM
CC1CN(C(=O)c2ccc(Br)c(S(=O)(=O)N3CCOCC3)c2)CC(C)O1 (centres undefined)	none (no result: VP16 counter, RORg inh)
Cc1nn(C)cc1CN(C)Cc1ccc(OCC(O)CN2CCCCC2)cc1 (centres undefined)	S2 tox inconclusive
COC(=O)CN1C(=O)C(O)(CC(=O)c2cccc(Br)c2)c2ccccc21 (centres undefined)	VP16 counter inconclusive
COc1ccc(N/C=C/C(=O)c2ccccc2)cc1	S2 tox inconclusive, VP16 counter 10µM, RORg inh 7.9µM (no result: ATXN2 expr inh)
CC1(C)C(=O)C(c2ccccc2)=C2CN3C(=O)N(CCc4ccccc4)C(=O)C3(Cc3ccc(C(F)(F)F)cc3)C=C21 (centres undefined)	none (no result: S2 tox, TGFb inhibitor, HepG2 viability, ATXN2 expr inh)
COc1ccc(C(=O)Oc2cc(-c3ccc4c(c3)OCO4)cc(=O)c3c(C)oc(C)c23)cc1	none (no result: S2 tox, VP16 counter, ATXN2 expr inh, RORg inh)
Cc1c(C(=O)N(C)c2cccc(C(F)(F)F)c2)sc2nc3n(c(=O)c12)CCCCC3	none (no result: S2 tox, VP16 counter, ATXN2 expr inh, RORg inh)
Cc1cccc(NC(=O)CSc2cccc3cccnc23)c1C	TGFb inhibitor inconclusive
CN(Cc1ccc(OCC(O)CN2CCCCC2)cc1)Cc1ccnc2ccccc12 (centres undefined)	VP16 counter 6.31µM, TGFb inhibitor inconclusive, RORg inh 7.08µM (no result: ATXN2 expr inh)
Cc1[nH]n(-c2ccc(Cl)cc2)c(=O)c1C(=O)c1ccccc1	S2 tox inconclusive, TGFb inhibitor inconclusive, ATXN2 expr inh inconclusive, RORg inh inconclusive
CCCOc1ccc(-c2nc(=S)[nH][nH]2)cc1	none
O=C(COc1ccc(F)cc1)NCc1ccc2c(c1)CCN2C(=O)c1ccccc1	none (no result: S2 tox, VP16 counter, ATXN2 expr inh, RORg inh)
O=C(Nc1nnc(-c2ccco2)o1)c1ccc(Br)s1	S2 tox inconclusive (no result: VP16 counter, ATXN2 expr inh, RORg inh)
CC1(C)C2CCC1(C)C(NC(=O)COC(=O)c1ccc(S(C)(=O)=O)c([N+](=O)[O-])c1)C2 (centres undefined)	TGFb inhibitor 5µM, HepG2 viability 6.3µM (no result: S2 tox, VP16 counter, ATXN2 expr inh, RORg inh)
COc1ccc(CN2CCC(C)(Oc3ccc(C(C)=O)cc3)C2)c2ccccc12 (centres undefined)	none (no result: VP16 counter, RORg inh)
Cc1ccccc1C(=O)NC1CCN(C(=O)NC2CCCCC2)CC1	none
CCN(CC)S(=O)(=O)c1ccc2c(c1)N(CC(=O)N1CCN(c3cc(Cl)ccc3C)CC1)C(=O)CO2	none (no result: VP16 counter, RORg inh)
COc1ccc(C(=O)N/N=C(\N)c2cc3ccccc3oc2=O)cc1	VP16 counter inconclusive, RORg inh 0.891µM
O=C(C1CCN(C2CC(=O)N(c3ccc(F)cc3)C2=O)CC1)N1CCOCC1 (centres undefined)	VP16 counter inconclusive, RORg inh 12.6µM

Bioassay records from PubChem BioAssay.
